Screens (PubChem)
Only some compounds are listed: those with a hit (about 2% of all), similar ones and a draw of the others.
PME-1 inh: blocks human protein phosphatase methylesterase 1; recombinant PME-1, FP-Rh probe fluorescence polarization; inhibition, % at 5.9 µM; actives 0.53% (n = 320,000);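 active = inhibition above the campaign mean of all compounds plus 3 SD, cut at about 26% in these data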;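 also: competitive labeling of PME-1 active site by serine hydrolase directed probe; inhibitors block probe labeling so polarization falls and inhibition rises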
Target sequence (Q9Y570 whole entry, looked up): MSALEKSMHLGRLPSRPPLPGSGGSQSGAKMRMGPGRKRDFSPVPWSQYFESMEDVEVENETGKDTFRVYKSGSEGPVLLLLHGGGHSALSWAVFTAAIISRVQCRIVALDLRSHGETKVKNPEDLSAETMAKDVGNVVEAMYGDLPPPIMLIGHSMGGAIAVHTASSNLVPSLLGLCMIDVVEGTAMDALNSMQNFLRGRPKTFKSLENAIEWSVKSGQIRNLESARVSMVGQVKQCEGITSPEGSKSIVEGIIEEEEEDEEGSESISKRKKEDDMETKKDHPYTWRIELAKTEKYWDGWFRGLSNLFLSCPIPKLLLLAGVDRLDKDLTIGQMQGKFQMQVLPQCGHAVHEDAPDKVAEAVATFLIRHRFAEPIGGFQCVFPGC
Fam108B inh: Fam108B inhibition, counter-screen for RBBP9 inhibitors; actives 0.33% (n = 300,000); recombinant Fam108B, FP-Rh probe fluorescence polarization; inhibition, % at 9.51 µM;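 active = inhibition above the screen mean inhibition plus 3 SD, computed separately per campaign, cut at about 18% in these data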;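 also: inhibitors lower polarization as less probe binds the enzyme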
LYPLA1 inh: blocks human lysophospholipase 1, a PME1 counter-screen; O75608; recombinant LYPLA1, FP-Rh probe fluorescence polarization; inhibition, % at 5.9 µM; actives 0.16% (n = 320,000); AID 2174;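 active = inhibition above the mean of all tested compounds plus 3 SD, set per campaign, cut at about 14% in these data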;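 also: inhibitors block serine hydrolase probe labeling of LYPLA1 so polarization falls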
LYPLA2 inh: LYPLA2 (human) inhibition in PME1 counter-screen; actives 0.38% (n = 320,000); O95372; recombinant LYPLA2, FP-Rh probe fluorescence polarization; AID 2177; inhibition, % at 5.9 µM;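 active = inhibition above the screen-wide mean plus 3 SD, limit set per campaign, cut at about 26% in these data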
Target sequence (O95372 whole entry, looked up): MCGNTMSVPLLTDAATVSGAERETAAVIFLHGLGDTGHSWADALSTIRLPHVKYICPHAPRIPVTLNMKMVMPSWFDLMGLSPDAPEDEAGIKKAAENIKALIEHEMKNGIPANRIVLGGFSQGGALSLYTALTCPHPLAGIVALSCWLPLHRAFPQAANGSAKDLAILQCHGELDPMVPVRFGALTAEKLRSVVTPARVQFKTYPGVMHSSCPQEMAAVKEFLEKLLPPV
GSTO1 counter: GSTO1 inhibition, counter-screen for RBBP9 inhibitors | P78417 | recombinant GSTO1, activity-based probe fluorescence polarization | inhibition, % at 5.96 µM | actives 1.1% (n = 300,000);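 active = inhibition above the campaign mean inhibition plus 3 SD, cut at about 35% in these data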
PREPL inh: inhibitors of human prolyl oligopeptidase-like enzyme PREPL; Q4J6C6; recombinant PREPL, fluorescence polarization activity-based probe; inhibition, % at 5.96 µM; actives 0.68% (n = 320,000); AID 2751; in the data active = inhibition above about 43%
Large screens that a line does not name were inactive.

CCCCCCOc1ccc(C(=O)n2cnc(N)n2)cc1	PREPL inh 72
O=C1CN(C(=O)c2ccccc2)C(c2ccccc2)c2cc(F)ccc2N1 (centres undefined)	none
COc1cc(NC2CCCCC2O)c2nc(-c3ccc(Cl)cc3)ccc2c1 (centres undefined)	GSTO1 counter 52.3
C[C@@H]1O[C@@H](OC[C@H]2O[C@@H](Oc3c(-c4ccc(O)c(O)c4)oc4cc(O)cc(O)c4c3=O)[C@H](O)[C@@H](O)[C@@H]2O)[C@H](O)[C@H](O)[C@H]1O	none
CN(C)c1ccc2nc3ccc(=[N+](C)C)cc-3sc2c1	GSTO1 counter 36
COc1cc(/C=N/NC(=S)Nc2cccc(S(=O)(=O)N(C)C)c2)ccc1O	PME-1 inh 39
COc1ccc(/C=N/Nc2ccc(C(=O)O)cc2)cc1Br	none
Cc1c(CCO)c(=O)n(-c2ccccc2)n1S(=O)(=O)c1c(Cl)cc(Cl)cc1Cl	GSTO1 counter 36.6
O=C(O)c1[nH]c2ccccc2c1C(c1cc(Br)ccc1O)c1c(C(=O)O)[nH]c2ccccc12	GSTO1 counter 59
COC1=C(Nc2ccc(C)cc2)C(=O)c2ccccc2C1=O	none
COc1ccc(C(=O)CSc2nnc(-c3cc(C)on3)o2)cc1	GSTO1 counter 36
O=c1c2ccccc2nc(/C=C/c2c[nH]c3ccccc23)n1CCO	PME-1 inh 47
Cc1ccc(S(=O)(=O)N2CCN(C(=O)Cn3cnc4c3c(=O)n(C)c(=O)n4C)CC2)cc1C	PME-1 inh 41.9 (no result: Fam108B inh, GSTO1 counter)
O=C(Cc1coc2cc3c(cc12)CCC3)NCC1(N2CCCCC2)CCCCC1	PREPL inh 46
O=Cc1ccc(C(=O)OCC(=O)NCc2ccco2)cc1	none (no result: PME-1 inh, Fam108B inh, LYPLA1 inh, LYPLA2 inh, GSTO1 counter)
Cc1ccc(C(=O)N2CCN(S(=O)(=O)N3CCCCC3)CC2)cc1	none
CC(NC(=O)Cn1ncc(Cl)c(Cl)c1=O)C12CC3CC(CC(C3)C1)C2 (centres undefined)	GSTO1 counter 37
COc1ccc(S(=O)(=O)N(C)c2ccc(C(=O)NCC3CCCO3)cc2)cc1OC (centres undefined)	none
O=c1[nH]c(C2CCN(S(=O)(=O)c3ccc(C(F)(F)F)cc3)CC2)nc2c1nnn2Cc1cccc(F)c1	none
Cc1ccc(NC(=O)CSc2nc3ncc(Br)cc3[nH]2)cc1C	GSTO1 counter 36
Cc1ccc(CN2CC(C(=O)N3CCN(c4ccccc4Cl)CC3)CC2=O)cc1 (centres undefined)	none (no result: Fam108B inh, GSTO1 counter)
CC(=O)c1ccc(N2CCN(C(=S)Nc3ccc(Oc4ccccc4)cc3)CC2)cc1	LYPLA2 inh 32
COc1cc(C2C(C#N)=C(N)OC3=C2C(=O)CCC3)c([N+](=O)[O-])cc1OC (centres undefined)	Fam108B inh 19, GSTO1 counter 38
CC1CCN(Cc2c(C(=O)O)nnn2-c2nonc2N)CC1	none
CC1(C)Cc2c(C#N)c(N)n(-c3ccccc3)c(=S)c2CO1	none
CC(C)Oc1ccc(S(=O)(=O)N2CCCCC2)cc1NC(=O)CN1C(=O)NC(C)(c2ccccc2)C1=O (centres undefined)	PME-1 inh 39
COc1cc(CNc2ccc(N3CCCC3)cc2)ccc1OCc1ccccc1	GSTO1 counter 53
Cc1cccc(NC(=O)CCC(=O)OCC(=O)c2ccc(Oc3ccc([N+](=O)[O-])cc3)cc2)c1	LYPLA2 inh 31
CC(C)(CO)C(O)C(=O)NCCCO (centres undefined)	none
Cc1ccc(/C(N)=N/OC(=O)CN(C)S(=O)(=O)c2ccc(C)cc2)cc1	none
N#C/C(=C\c1ccc(-c2ccccc2[N+](=O)[O-])o1)C(=O)Nc1nc(-c2cccs2)cs1	PME-1 inh 29
O=S(=O)(Nc1c(S(=O)(=O)c2ccccc2)c2nc3ccccc3nc2n1C1CCCCC1)c1ccccc1	GSTO1 counter 49
CN(CC(=O)Nc1ccccc1Cl)C(=O)COC(=O)C1CCN(c2ccc(C(F)(F)F)cn2)CC1	none
N#Cc1ccccc1Cn1c(=O)n(Cc2ccc(C(=O)NCc3ccco3)cc2)c(=O)c2sccc21	none
O=C(Nc1nc(COc2ccccc2)cs1)c1ccccc1F	none
Nc1c(C(=O)Nc2nc3ccccc3s2)sc2nc(-c3cccs3)ccc12	PME-1 inh 34
CN(C)S(=O)(=O)c1cccc(NC(=S)NNC(=O)c2cc3ccccc3cc2O)c1	PME-1 inh 27 (no result: Fam108B inh, GSTO1 counter)
CCC1Sc2ccc(S(=O)(=O)CCC(=O)Nc3ccc(OC(F)(F)F)cc3)cc2NC1=O (centres undefined)	PME-1 inh 26
Cc1cc(C)c(S(=O)(=O)N2CCCCC2CCNC(=O)C(=O)NC2CC2)c(C)c1 (centres undefined)	none
Cc1cc(C(=O)CCl)c(C)n1CCc1ccc(Cl)cc1	GSTO1 counter 88.3
O=C(NC(=S)NCc1cccnc1)c1ccc([N+](=O)[O-])cc1	none
COCCn1c(C)cc(C(=O)COC(=O)c2ccc(Cl)c(S(N)(=O)=O)c2)c1C	Fam108B inh 25
COCC(=O)N1CCC(Oc2ccc(C(=O)NC(C)c3nc(C)sc3C)cc2)CC1 (centres undefined)	none
COc1ccc(OCCN2C(=O)c3cccc(N)c3C2=O)cc1	none
O=C(C1=NNC2C(=O)N(c3ccccc3)C(=O)C12)c1nc(Cl)ccc1Cl (centres undefined)	none
O=C(O)c1ccccc1Nc1cccc(OCc2ccc3ccccc3n2)c1	PME-1 inh 30
COc1ccc(C(=O)O/N=C(/c2ccccc2)c2ccncc2)cc1	PREPL inh 87.5
COc1cccc(C2CC(c3ccc(C)cc3)n3nc(N)nc3N2)c1 (centres undefined)	none
O=C(COc1ccc2ccc(=O)oc2c1)NC1CCN(Cc2ccccc2)CC1	none
COc1ccc(C2CC(c3ccc(OC)c(OC)c3)=NN2S(C)(=O)=O)cc1 (centres undefined)	PME-1 inh 33
O=C1Nc2cc(S(=O)(=O)N3CCCC3)ccc2N2CCCC12 (centres undefined)	none
COc1ccc(NC(=O)c2ccccc2OCc2ccc(F)cc2)c(OC)c1	none
Cc1c(Cl)cccc1Nc1nc(N)nc(CSc2nc3ccccc3s2)n1	PME-1 inh 33
COc1ccc(N=Nc2nc(-c3ccccc3)c(-c3ccccc3)[nH]2)cc1	PME-1 inh 28
Nc1ccc(S(=O)(=O)N2CCC(Cc3ccccc3)CC2)cc1	none
N#Cc1c(-c2ccccc2)nc(SCC(=O)Nc2ccccc2)[nH]c1=O	none
Cc1ncc(CO)c(/C=N/NC(=S)Nc2ccc(Cl)c(Cl)c2)c1O	PME-1 inh 27
COc1ccc(C(=O)CC(c2ccccc2)S(=O)(=O)c2ccc(C)cc2)cc1 (centres undefined)	none
O=C(NC1CCCC1)C(c1ccc(F)cc1)N(Cc1ccc(F)cc1)C(=O)CCl (centres undefined)	none
CC(=O)N1c2ccc(S(=O)(=O)NCC3CCC(C(=O)NCc4ccc(C)o4)CC3)cc2CC1C (centres undefined)	none
COc1cc2c(cc1NC(=S)Nc1cccc(C)c1)oc1ccccc12	GSTO1 counter 36, PREPL inh 44
